# From PubChem
# DT40 TDP1 CPT: DT40-hTDP1 cell growth loss with CPT; chicken DT40 Tdp1-/-;hTDP1 cells + 20 nM CPT, ATP luminescence, 48 h; Potency, µM (series often up to 46.2 µM), for the others: top-dose activity change, negative = growth inhibition, hits mostly inhibitors; AID 686979; hit rate 12% among 420,000; note: potency is the fitted concentration of half-maximal effect; % is set by controls: 0 for no effect and ±100 for the full control effect; nearly all actives have a fitted effect of over 55% in size
#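 Cell growth measured by CellTiter-Glo luminescence after a minimum 48 h, 37 C compound exposure with 20 nM CPT in Tdp1-knockout DT40 cells stably expressing hTDP1, seeded 400/well; qHTS titration format.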
# TGFb inhibitor: TGF-b pathway inhibition; HepG2 CAGA-GFP TGF-b/SMAD3 reporter, GFP fluorescence, 18 h; TGF-beta stimulated, 500 pg/mL final; hit rate 1.2% among 410,000; Potency, µM (series often up to 46.1 µM), without a hit: at the top dose activity, negative = inhibition, actives largely listed as inhibitors; note: potency is the fitted concentration of half-maximal effect; % is set by controls: 0 for no effect and ±100 for the full control effect; nearly all actives have a fitted effect of over 65% in size
#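 HEPG2 CAGA-GFP, 1000 cells/well; 2 h settle, 37 C; cpd via pin tool; TGF-b 500 pg/mL final; 18 h, 37 C; GFP imaging ex488/em500-530; %Activity normalised to -TGF-b and +DMSO controls; CRC fit, curve class.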
# IL-1B inflam inh: inflammasome signaling inhibition, IL-1 beta readout; hit rate 4.7% among 360,000; activity change, % at 57.5 µM; THP-1 LPS/ATP IL-1B secretion, AlphaLISA, 16 h; active compounds read low; in the data active = activity change below about -50%; inconclusive = mostly about -30% to -49%; note: % is set by controls: 0 for no effect and ±100 for the full control effect
#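 Secreted IL-1B measured by AlphaLISA bead assay after 16 h compound exposure of THP-1 cells; compounds (final up to 57.5 uM) added 1 h before LPS (250 ng/mL) and ATP (1.25 mM) stimulation; lower signal means less secretion.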
# DT40 TDP1 no CPT: qHTS for Inhibitors of human tyrosyl-DNA phosphodiesterase 1 (TDP1): qHTS in cells in absence of CPT; DT40 Tdp1-/- hTDP1 cells, no CPT, ATP luminescence, 48 h; Potency, µM (top dose mostly 46.2 µM), for the others: at the highest dose activity change, negative = growth inhibition, hits mostly inhibitors; AID 686978, 2013; hit rate 15% among 420,000; note: potency is the fitted concentration of half-maximal effect; % is set by controls: 0 for no effect and ±100 for the full control effect; nearly all actives have a fitted effect of over 55% in size
#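 No-CPT arm: Tdp1-/-;hTDP1 DT40 cells (400/well) plus compounds, incubated ≥48 hr at 37 °C. Readout CellTiter-Glo luminescence.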
# TDP1 inh: TDP1 (human) enzyme inhibition | recombinant TDP1, AlphaScreen DNA substrate cleavage | Potency, µM (top dose mostly 130 µM), inactives show at the highest dose activity change, negative = inhibition, most hits filed as inhibitors | hit rate 0.28% among 350,000 | AID 485290; note: potency is the fitted concentration of half-maximal effect; % is set by controls: 0 for no effect and ±100 for the full control effect; nearly all actives have a fitted effect of over 40% in size
# Target sequence (Q9NUW8 whole entry, looked up): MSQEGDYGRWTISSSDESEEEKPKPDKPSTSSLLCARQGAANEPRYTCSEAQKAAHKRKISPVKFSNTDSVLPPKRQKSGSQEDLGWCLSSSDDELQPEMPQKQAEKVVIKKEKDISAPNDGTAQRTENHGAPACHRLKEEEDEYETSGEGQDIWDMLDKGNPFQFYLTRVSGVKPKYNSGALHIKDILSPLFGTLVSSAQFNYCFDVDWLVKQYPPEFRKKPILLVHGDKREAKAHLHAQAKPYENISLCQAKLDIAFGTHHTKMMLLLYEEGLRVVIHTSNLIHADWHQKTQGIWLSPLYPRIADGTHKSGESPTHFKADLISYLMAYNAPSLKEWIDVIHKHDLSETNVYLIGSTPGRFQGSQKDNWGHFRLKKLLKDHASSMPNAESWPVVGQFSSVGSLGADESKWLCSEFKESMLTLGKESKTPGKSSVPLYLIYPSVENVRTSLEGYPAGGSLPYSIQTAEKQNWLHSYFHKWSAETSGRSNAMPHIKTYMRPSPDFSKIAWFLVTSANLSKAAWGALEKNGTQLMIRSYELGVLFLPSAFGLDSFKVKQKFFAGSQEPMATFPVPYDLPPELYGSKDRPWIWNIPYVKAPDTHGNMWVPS
#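 Steps: enzyme plus compound, 15 min RT; add biotin/phosphotyrosine-FITC oligonucleotide (15 nM final), react 5 min; add donor/acceptor beads (10 ug/ml final), 10 min; read AlphaScreen. Tdp1 at 1 nM final.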
# HepG2 viability: counter-screen for TGF-b inhibitors: cytotoxicity in HepG2 cells | HepG2 CAGA-GFP viability, ATP luminescence, 18 h | Potency, µM (highest dose often 46.1 µM), without a hit: at the top dose activity change, negative = cytotoxicity, usual class: cytotoxic | hit rate 0.76% among 410,000; note: potency is the fitted concentration of half-maximal effect
#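 HepG2 CAGA-GFP cells (1000/well, DMEM with 1% FBS) received compound, then TGF-beta at 500 pg/mL final, and were incubated 18 hours at 37 degrees C. Viability was read by CellTiter-Glo luminescence. Media-only wells were set as complete cell-killing and DMSO as no toxicity.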
# Starred values were filed as active, the others as inactive; ? = inconclusive; · = no result shown; ! = a repeat was not active; [ ] = another dose, or the depositor's remark. In the library only some 19% were active in any assay of this set; here they are far more common. Unless noted, calls come from the whole dose curve; as a rule, active = well fitted curve in the direction sought with a large enough effect; inconclusive = small, poorly fitted or top-dose-only effect, or another doubt; inactive = no such curve, though single readings can be large; an effect the other way counts as inactive or inconclusive.
SMILES,DT40 TDP1 CPT,TGFb inhibitor,IL-1B inflam inh,DT40 TDP1 no CPT,TDP1 inh,HepG2 viability
Cc1ccccc1C(C)(O)c1cnc(C)n1Cc1ccccc1 (centres undefined),21µM*,-1%,-4,12µM*,·,-1%
CC1CCN(S(=O)(=O)c2ccc3c(c2)CCC(=O)N3CC(=O)Nc2cccc(C#N)c2)CC1,?,?,·,?,?,-14%
Cc1ccc(C)c(NC(=S)NC(NC(=O)/C=C/c2ccccc2)C(Cl)(Cl)Cl)c1 (centres undefined),?,?,?,23µM*,4%,-28%
Cc1cccc(-n2c(=S)[nH]c3nc4c(cc3c2=O)COC(C)(C)C4)c1,6%,4%,·,-24%,0%,14%
COc1cc2c(C(=O)N3CCN(c4ccccc4C)CC3)c(C)oc2cc1Br,?,1%,-73*,16µM*,-1%,7%
COc1cc(C(=O)NCC(c2cccs2)N2CCOCC2)cc(Br)c1OCc1ccccc1 (centres undefined),9.2µM*,?,-8,9.2µM*,0%,-41%
COc1ccc(-c2csc3ncnc(N4CCN(CCO)CC4)c23)cc1,-23%,11%,-15,?,·,-4%
CSc1nsc(SC)c1NC(=O)Nc1ccccn1,16µM*,0%,1,?,4%,-17%
COc1ccc(-c2cn3nc(N4CCC(C(=O)NCc5ccc(F)cc5)CC4)sc3n2)cc1,-33%,-22%,·,?,1%,3%
COc1ccc(N/C(N)=N/c2nc(C)cc(C)n2)c(OC)c1,26µM*,-10%,-76*,12µM*,0%,-6%
COC(=O)[C@]1(CC(C)C)N[C@H](c2ccc(-c3ccc(OC)cc3)cc2)[C@@H]2C(=O)N(C)C(=O)[C@@H]21,?,1%,-1,16µM*,0%,-10%
CN1/C(=C/c2cc[n+](C)c3ccccc23)C=Cc2ccccc21,0.46µM*,?,-97*,0.18µM*,10%,-17%
Cc1ccc(OCC(=O)c2ccc3c(c2)CCCC3)cc1C,?,-26%,-16,?,-6%,-29%
COc1cc(C(=O)NCCCNc2nc3cc(C)c(C)cc3cc2C#N)cc(OC)c1OC,?,-9%,-19,23µM*,5%,-8%
O=C(NCc1ccccc1)[C@]1(C(F)(F)F)C[C@H](CCCO)CCCO1,·,-7%,·,·,6%,-21%
COC(=O)c1c(-c2ccc(Cl)cc2)noc1N1CCN(c2ccccc2OC)CC1,?,-16%,·,?,5%,-12%
O=C(NNC(=O)C1CCN(S(=O)(=O)c2ccc(Cl)cc2)CC1)c1ccccc1O,?,?,71,?,-3%,-33%
Cc1cccc(-n2ccnc2SCC(=O)Nc2nnc(C)s2)c1,?,-11%,-11,15µM*,7%,-6%
O=C1C(=Cc2ccc(Cl)cc2)CCc2ccccc21,21µM*,-17%,-9,?,·,-39%
COc1ccc(CNCc2cn(-c3cccc(F)c3)nc2-c2ccc(C)o2)cc1,?,13µM*,-87*,16µM*,5%,-102%
O=C(NCCN1CCC(n2c(=O)[nH]c3ccccc32)CC1)c1ccc(Cl)c(Cl)c1,?,·,·,18µM*,·,·
O=C1CCCC2=C1C(c1ccccc1Cl)N=C(Nc1nc3ccccc3o1)N2 (centres undefined),·,·,·,·,2%,·
Cn1c(SCC(=O)NC2CC2)nnc1-c1ccc(Cl)cc1,1%,3%,-3,-4%,0%[56.1 µM],-3%
Cc1ccc(CN(C(=O)COc2ccc(Br)cc2)c2ccccn2)o1,?,-19%,·,16µM*,3%,-12%
CCc1ccc(CN(C)CC(=O)Nc2ccccc2[N+](=O)[O-])cc1,?,-12%,5,?,5%,-10%
SMILES,DT40 TDP1 CPT,TGFb inhibitor,IL-1B inflam inh,DT40 TDP1 no CPT,TDP1 inh,HepG2 viability
COC(=O)C1=C(C(=O)OC)[C@@H]2N(C)c3ccccc3[C@@]23C[C@@H](CO)N(C(=O)C2CCC2)C3=N1,-2%,9%,-24,-13%,15%[12.3 µM],3%
O=C(Nc1cc(Cl)cc(Cl)c1)c1ccc(F)c(S(=O)(=O)N2CCCC2)c1,16µM*,?,·,21µM*,3%,-32%
CC1CCc2nn(CC(=O)NCc3ccco3)cc2C1 (centres undefined),21µM*,-1%,-7,?,0%,1%
CC(c1ccccc1)N1C(=O)/C(=C/c2ccncc2)SC1=S (centres undefined),?,?,-50*,23µM*,·,-110%
CCCCNC(=S)Nc1ccc(Cl)cc1,?,3%,-9,23µM*,-1%,-8%
Cc1ccc(NC(=O)N2CCC(CN3CCCCCC3)CC2)c(Cl)c1,?,-1%,·,?,2%,4%
COc1ccccc1NC(=O)C1=C(C)NC(=O)NC1c1cccs1 (centres undefined),-1%,5%,-1,-7%,-3%,-9%
CC(=O)OCC1OC(n2c(S)c(C#N)c(-c3ccccc3)c(C#N)c2=O)C(OC(C)=O)C(OC(C)=O)C1OC(C)=O (centres undefined),?,-6%,-15,?,·,-2%
CCSc1nnc2c(n1)OC(C)(C)Nc1ccccc1-2,-22%,-4%,20,?,4%,7%
CCCCN(C)CCNC(=O)c1cc(=O)[nH]c2ccc(S(=O)(=O)N3CCCCCC3)cc12,-11%,-14%,·,-1%,5%,0%
COc1ccc(CCCNC(=O)C2(C)Cc3c(-c4ccc(NC(C)=O)cc4)ccnc3O2)cc1 (centres undefined),23µM*,-2%,?,26µM*,·,-55%
Cc1ccc(-c2cn3nc(N4CCCC(C(=O)NCc5ccc(F)cc5)C4)sc3n2)cc1 (centres undefined),?,-16%,·,?,6%,3%
CCC(=O)c1ccc(OCC(O)CN2CCN(C(c3ccccc3)c3ccccc3)CC2)cc1 (centres undefined),?,-7%,?,?,10%,-52%
COc1ccc(-n2cc(-c3ccccc3)nc2SC)cc1,?,-6%,-20,1%,11%,-32%
CCOc1cc(N2CCOCC2)c(OCC)cc1NC(=O)Cc1ccc(OC)c(OC)c1,?,-23%,0,23µM*,5%,-9%
CCN1CCN(c2cc(C)c3cc(NC(=O)CCC(=O)Nc4ccc(OC)c(OC)c4)ccc3n2)CC1,-1%,22%,-6,-23%,·,-10%
COc1cccc(NC(=O)c2oc3ccc(S(=O)(=O)N4CCOCC4)cc3c2C)c1,15µM*!,4%,-10,13µM*,8%,-1%
CC(=O)Nc1cc(O)c2nonc2c1O,0.63µM*,0.56µM*,·,0.71µM*,0%,0.56µM*
CCn1c(SCC(=O)N2CCc3ccccc32)nnc1-c1c[nH]c2ccccc12,?,-6%,-12,21µM*,0%,-29%
COCC(=O)Nc1cc(C(=O)N2CCSCC2)cc2nc(-c3ccccc3)n(C)c12,1%,·,·,-3%,·,·
